# Among all 68,000 compounds or so, about 2,700 (4%) showed an effect of 50% or more. Only a selection was taken, and strong results are over-represented in it overall.
# Tested on: Plasmodium berghei
# Assay: Screen against P. berghei liver stage (PbLuc), transformed with Luciferase, at 2uM
# Assay type: functional, HepG2
# Details: tested at 2 uM
row,Compound,INHIBITION [%]
1,Cc1ccc(CC(=O)N2CC[C@@H]3CN(CCN(C)C)CCO[C@@H]3C2)cc1,50.96
2,Cc1cc(-c2nccs2)nc(C2CCN(Cc3ccc(F)cc3)CC2)n1,-12.17
3,Cc1cc(C[C@@H]2COC[C@H]2NCc2ccccc2C(F)(F)F)on1,32.31
4,CC(C)N(C)C(=O)CSCc1ccc(S(=O)(=O)N(C)C)o1,30.34
5,O=S(=O)(C1CC1)N1CCCn2nnc(Cn3cccc3)c2C1,23.81
6,Cc1nnc(N2CCC(CS(N)(=O)=O)CC2)c(C#N)c1C,46.52
7,O=C(NC1CCC(O)CC1)c1ccc2nc(-c3ccccc3)cn2c1 (stereo not drawn),2.17
8,Cc1nnc(SCCC(=O)N(C)Cc2c(F)cccc2Cl)[nH]1,21.97
9,Cc1ncc(CNCCO)c2cc(C(=O)c3ccc(Br)cc3)oc12,29.19
10,Cc1cc(=O)n2ncnc2n1CC(O)c1cc(Cl)ccc1Cl (stereo not drawn),50.59
11,c1csc(CN2Cc3[nH]nc(COCC4CC4)c3C2)c1,58.98
12,COCC(=O)N1CCCCC1c1ccnc(Nc2ncc(C)s2)n1 (stereo not drawn),60.74
13,Cc1ccccc1C1(CNC(=O)CCN2C(=O)CCC2=O)CC1,26.76
14,Cc1cccc2cc(C(=O)N3CCSCC3)n(C)c12,19.04
15,CNC(=O)N1CCC2(COCc3c(C)nc(NCc4ccco4)nc32)C1 (stereo not drawn),16.91
16,CCc1nnc2n1CCN(C(=O)c1cc3c(F)cccc3[nH]1)C2,9.17
17,CN(C(=O)c1ncn2c1CN(C)S(=O)(=O)c1ccccc1-2)C1CC1,60
18,O=C(c1ccc(F)cc1)N1CCC2(CCN(Cc3ccccn3)C2=O)C1 (stereo not drawn),11.6
19,O=C(CC1COCCN1)N1CCC(N2CCc3ccccc3C2)CC1 (stereo not drawn),-3.38
20,COc1cccn(CC(=O)N(C)CCSC)c1=O,21.97
21,CCN1CCN(c2ccc(CNC(=O)c3cnn(C)c3C)cn2)CC1,21.83
22,COc1cc(NCCNC(=O)c2ccc3[nH]ccc3c2)cc(OC)c1,57.75
23,CC(C)c1nccn1C1CCCN(C(=O)c2ccc3c(c2)OCO3)C1 (stereo not drawn),4.5

row,Compound,INHIBITION [%]
1,CCC(Cn1ccc2[nH]c(=O)c(C#N)cc2c1=O)OC (stereo not drawn),0.03
2,CN(Cc1cccc(F)c1)C(=O)CN1CCCC1CCc1ccccc1 (stereo not drawn),80.56
3,CS(=O)(=O)CCC(=O)Nc1cc(F)ccc1OCC1CCCO1 (stereo not drawn),6.31
4,Cc1ccc2cc(C3(O)CCN(C(=O)CSC(C)C)CC3)ccc2n1,70.17
5,Cc1ncnc2c1CCN(CC(=O)N(C)C)CC2,18.15
6,Cc1csc(CNC(=O)NCC(O)c2ccc(F)cc2F)n1 (stereo not drawn),-41.67
7,COCCN1CCC2(CC1)CN(CCn1cccn1)C(=O)CO2,20.2
8,CCc1nn(-c2cc(Oc3cc(C)ccc3C)nc(C)n2)c(N)c1C#N,16.91
9,CSCCC(=O)N1CCN(CC(O)C(C)(C)C)CC1 (stereo not drawn),32.1
10,CN(C)CC1CSCCCN1C(=O)c1ccc(-n2cccc2)cc1 (stereo not drawn),15.49
11,CN(Cc1ccc(F)cc1F)Cc1cc2c(cc1Br)OCCO2,45.66
12,CC(Cn1cccn1)NC(=O)Nc1nccs1 (stereo not drawn),43.93
13,N[C@H]1CN(CCCOc2ccccc2)C[C@@H]1C1CC1,18.64
14,Cc1nc(CN2CCN(c3nc4c(s3)c(C)nn4C)CC2)cs1,36.88
15,CCOC(=O)c1nc(CN2CCC(NC(=O)C(C)C)CC2)cs1,-3.25
16,CCOc1cncc(N2CCN(c3ccccc3O)CC2)n1,22.75
17,O=C(COCc1ccccc1)N1CCCC1c1noc(C2CC2)n1 (stereo not drawn),37.68
18,COc1ccccc1OCCC(=O)N1CCCC1Cn1cc(C)cn1 (stereo not drawn),-14.11
19,Cc1c(C(=O)N2CC(O)C2)nnn1-c1cccc2cnccc12,50.31
20,CCN1CCN(Cc2coc(-c3cccc(F)c3)n2)CC1,23.92
21,CSc1nc(C)cc(N2CCC(c3ncc[nH]3)CC2)n1,-69.92
22,CSC1(CNC(=O)NCc2sccc2C)CCOCC1,13.58
23,COc1cccc(C2CCN(c3ccc4cc[nH]c4n3)C2)c1OC (stereo not drawn),87.17

row,Compound,INHIBITION [%]
1,COc1ccc(CNC(=O)NC2CCN(CC3CCCC3)CC2)cn1,-17.01
2,O=C(CCCOc1ccc(F)cc1F)N1CCCC1Cn1cccn1 (stereo not drawn),6.12
3,Cc1nccn1CC1CCCN1S(=O)(=O)Cc1ccccc1 (stereo not drawn),0.26
4,COCCN1CCC2(CC1)CN(C(=O)Cc1cccnc1)CCO2,35.89
5,CC(C)NC(=O)[C@@H]1C[C@H](N)CN1C(=O)c1cc2c([nH]c1=O)CCCC2,-34.26
6,CCN1CCN(C(=O)CCc2c(C)noc2Cl)CC1,-61.5
7,Cc1c(CN2C[C@@H](O)[C@H](Oc3cccc(F)c3)C2)cnn1C,55.32
8,Cc1cc(CN2CCc3nc(N4CCOCC4)nc(O)c3CC2)c(C)s1,22.84
9,CN(Cc1ccco1)Cc1cncc2c1CCN(S(C)(=O)=O)C2,51.94
10,CCn1nc(C)c(C(C)NC(=O)c2cnc(N(C)C)nc2C)c1C (stereo not drawn),-12.22
11,Cc1cc(C)c2nc(CN3CCCC(c4cc[nH]n4)C3)cc(O)c2c1 (stereo not drawn),-45.64
12,Cc1cnn(CC2CCCCN2C(=O)c2ccc(NC3CC3)nc2)c1 (stereo not drawn),14.53
13,N#CCCN1CC(O)CN(C(=O)c2cccc(C(F)(F)F)c2)CC1=O (stereo not drawn),24.52
14,Cc1cc(N2CCN(Cc3ccccc3)CC(O)C2)cc(C)n1 (stereo not drawn),74.94
15,Cc1c(C(=O)N(C)CC(F)(F)F)nnn1-c1ccccc1Cl,-20.76
16,CN(C)c1nccc(N2CCO[C@H]3CN(Cc4ccco4)C[C@H]32)n1,28.14
17,COc1ccc(CN2CCC(c3cc(O)nc(C)n3)C2)c(OC)c1 (stereo not drawn),52.01
18,CN(C)CCOCc1cncc2c1CCN(C(=O)C1CCOCC1)C2,26.48
19,Cn1c(CN2CCCC2)nnc1C1CCCN(C(=O)C2CCOCC2)C1 (stereo not drawn),-19.54
20,O=C(c1cccnc1)N(CCO)Cc1cc(Br)ccc1F,-12.09
21,Cc1ccc(-c2nc(CN3CCN(C(=O)C4CC4)CC3)cs2)o1,-21.93
22,O=C(Cn1cccn1)Nc1ccc(N2CCOCC2)cc1,45.12

# Reference: ChEMBL document CHEMBL4513216, “Probing the Open Global Health Chemical Diversity Library for Multistage-Active Starting Points for Next-Generation Antimalarials” (ACS Infect Dis, 2020)
